Each structure is given as a SMILES string. Screen size: about 400,000 compounds; about 1,900 (0.47%) were called active. About 14% were inconclusive and are not listed. The call rests on the fitted dose curve; in most records, active means well fitted cell-killing curve with a large enough effect; inconclusive means small, poorly fitted or top-dose-only effect, or effect the other way; inactive means no such curve, though single readings can be large or run the other way. The entries come from a sample that favours actives as a whole. Entries that show only a call come without a potency.

Drawing on PubChem BioAssay AID651635 (National Center for Advancing Translational Sciences (NCATS), 2012), this text covers Potency for 98 compounds.
Potency means the concentration at half of the fitted maximal effect.

A short description of the test: Viability Counterscreen for Primary qHTS for Inhibitors of ATXN expression. Further: nearly all actives have a fitted effect of over 40% in size. To be noted: S2 cells (HEK-293 line with an ATXN2-luciferase reporter) viability, CellTiter-Fluor protease fluorescence, 24 h; series mostly up to 56.7 µM. Background: The purpose of a counterscreen is to sort out artefacts and off-target activity.
Turning to `CC(O)CNCCOc1cccc(Oc2ccccc2)c1` (stereo not drawn), the Potency result is “inactive”.

Consider `CC(C)(CCl)C(=O)Nc1ccc(Sc2ccc(F)cc2)cc1`, for which the Potency result was “inactive”. For `CCCCN1CC(c2nc3ccccc3n2CCCCOc2ccc(C)cc2C)CC1=O` (stereo not drawn), the Potency was 25.1 µM (active). Under `Cn1c(=O)c2c(ncn2CCc2ccccc2)n(C)c1=O` stands “inactive”. Under `COc1cccc(CNc2nc3cc(-c4csc5ccccc45)sc3c(=O)n2C)c1` stands “inactive”. Under `CC1=NNC(=O)C1CCC(=O)N/N=C(\C)c1ccc(Cl)cc1` (stereo not drawn) stands “inactive”; under `C=CCC[C@@H](Cc1ccc(F)cc1)C(=O)O[C@H](CNC(=O)[C@H](CC=C)CC(=O)N(CCO)Cc1ccccc1)c1ccccc1`, 25.1 µM (active).

With `COc1cccc2[nH]c(C(=O)NCCc3ccccc3)cc12`, the Potency entry was “inactive”. As to `O=c1ccc2c(-c3ccccc3S(=O)(=O)O)c3ccc(O)c(O)c3oc-2c1O`, the Potency was 10 µM (active). For `C=CC[C@@H](CC(=O)N[C@@H](CO)Cc1ccccc1)C(=O)NCCOC(=O)[C@@H](CC=C)CC(=O)OC(C)(C)C`, the Potency entry was “inactive”. The figure for `CCOC(=O)C1=C(c2ccc(OC)cc2)C(=O)c2ccccc2C1=O` is 6.31 µM (active); for `C#Cc1cc(N2CCN(C(=O)c3ccoc3)CC2)n2nc(-c3cccc(Cl)c3)cc2n1` it is 15.8 µM (active).

For `COc1ccc(C2OC(CCc3ccccc3)Cc3[nH]c(=S)[nH]c(=O)c32)cc1` (stereo not drawn), the Potency entry is “inactive”. Consider `COc1ccccc1-c1ccc(C(=O)N(C)C(C)c2ccon2)c(N2CCN(c3ccccc3F)CC2)n1` (stereo not drawn), for which the Potency result was “inactive”.

`C=CC[C@H](CC(=O)OC(C)(C)C)C(=O)OC[C@H]1CCCN1C(=O)[C@H](CC=C)CC(=O)N(CCO)Cc1ccccc1`: the Potency result is “inactive”. The entry for `COc1ccc(-c2csc(Nc3cccc(C)n3)n2)cc1OC` is “inactive”.

As for `O=c1[nH]nc(SCCS(=O)(=O)c2ccc(F)cc2)n1-c1ccccc1C(F)(F)F`, the Potency was 11.2 µM (active). Regarding `CC(=O)Nc1ccc(C=Cc2ccc([N+](=O)[O-])cc2)cc1`, the Potency entry is “inactive”.

`COc1ccc(/C(C)=N\NC(=O)c2ccc(-c3ccccc3)cc2)c(F)c1`: the Potency result was “inactive”.

For the compound `O=C(c1ccccc1)N1CCN(C(=O)c2cc3nc(-c4ccccc4)cc(C(F)(F)F)n3n2)CC1`, the Potency result was “inactive”. With `Cc1ccc2cccc(NC(=O)c3cccc4ccccc34)c2n1`, the Potency result was “inactive”. With `CC(=O)Nc1ccccc1-c1nc(CNC(=O)c2ccc(Cl)cc2)c(C)o1`, the Potency result is “inactive”. Regarding `CC1CCCN(CC(=O)Nc2cc(Cl)ccc2Oc2ccccc2)C1` (stereo not drawn), the Potency result was “inactive”. Turning to `COc1ccccc1C1CN(Cc2ccccc2O)Cc2ccccc2O1` (stereo not drawn), the Potency result is “inactive”. On to `Cc1ccc(F)cc1S(=O)(=O)N1CCC(c2nc3ccccc3s2)CC1`, for which the Potency entry is “inactive”. Take `CCC1CN(CCNC(=O)c2cccc(C)n2)Cc2cc(OC)ccc2O1` (stereo not drawn): the Potency result is “inactive”.

`Cc1ccc(NS(=O)(=O)c2cc3c(cc2Br)NC(=O)CO3)cc1C`: the Potency entry was “inactive”.

Turning to `Oc1ccc(N=Nc2nccs2)c(O)c1`, the Potency was 10 µM (active). For `Cc1cnc(C)c(-c2cc(F)c3c(c2)CC(CNC(=O)c2cccc(Cn4cccn4)c2)O3)n1` (stereo not drawn), the Potency entry is “inactive”. With `COc1ccc(NC(=O)C2Cc3c(-c4ccc5c(c4)OCO5)ccnc3O2)cn1` (stereo not drawn), the Potency result was “inactive”. With `COc1ccc(F)c(CN2CCC3(CCC(CNC(=O)c4ccn(C)n4)O3)CC2)c1` (stereo not drawn), the Potency result was “inactive”. The entry for `CCCc1c2oc(C(=O)O)cc(=O)c2cc2c(=O)cc(C(=O)O)n(CC)c12` is “inactive”. Under `CNC[C@H](CC1CCCCC1)NC[C@H](NCCC1CCCC1)[C@H](C)O` stands 17.8 µM (active); under `COc1cccc(CN(C)C(=O)CC[C@H]2O[C@@H](n3cnc4c(NC(=O)c5ccccc5)ncnc43)[C@H](O)[C@@H]2O)c1`, “inactive”; under `COc1cncc(-c2cnc3sc(NCCc4ccccn4)nn23)c1`, “inactive”. The figure for `Cc1coc2c(O)cc3c(c12)OC1(N2CCCCC2)C(=O)NCCCC31` (stereo not drawn) is 31.6 µM (active); for `O=C(NN=Cc1ccc([N+](=O)[O-])cc1)C1CC1` it is “inactive”.

As to `Cc1ccc(-c2csc(-c3c[nH]c4ccccc34)n2)cc1`, the Potency entry is “inactive”.

Consider `CC1(C)[C@H](O[C@H]2O[C@H](C(=O)O)[C@@H](O)[C@H](O)[C@H]2O[C@@H]2O[C@H](C(=O)O)[C@@H](O)[C@H](O)[C@H]2O)CC[C@@]2(C)[C@H]1CC[C@]1(C)[C@H]2C(=O)C=C2[C@H]3C[C@@](C)(C(=O)O)CC[C@]3(C)CC[C@]21C`, for which the Potency result is “inactive”. The entry for `Cc1cc(Nc2cccc(C(F)(F)F)c2)nc2ccc(NC(=O)c3ccc(=O)[nH]c3)cc12` is “inactive”; for `COc1ccc2c(c1)CCc1cnc(-n3ncc(C(=O)NCCN4CCOCC4)c3C)nc1-2` it is “inactive”; for `CCCCC[C@H](C)N1C[C@@H](COCc2ccccc2)Oc2cc(N3CC[C@@H](N(C)C)C3)ccc2S1(=O)=O` it is 25.1 µM (active). Under `CN[C@H]1C[C@H]2c3cc(Oc4ccccc4C)ccc3CCN2C(=O)[C@H]1[C@H](C)O` stands “inactive”; under `COCC1CCCN(Cc2ccc3c(c2)CN(C(=O)c2ccnn2C)CCO3)C1` (stereo not drawn), “inactive”. Under `COCc1c(C(=O)NC2CCCCC2)cnn1-c1nccc(-c2ccccc2OC)n1` stands “inactive”; under `CC(=O)NC(Cc1c[nH]c2ccccc12)C(=O)NCCc1ccccc1` (stereo not drawn), “inactive”; under `CCc1ccc2c(c1)NC(=O)C2(C)Cc1ccc(OC(F)(F)F)cc1` (stereo not drawn), 20 µM (active).

In the case of `COc1ccc(C[C@H](N)C(=O)N[C@@H]2[C@H](O)[C@H](n3cnc4c(N(C)C)ncnc43)O[C@@H]2CO)cc1`, the Potency was 2 µM (active). Take `CCCCN1C(=O)C(C)=C(C)C1OCCc1ccc(OC)c(OC)c1` (stereo not drawn): the Potency entry was “inactive”. The entry for `CCN1CCN(C(=O)N[C@@H](C(=O)N[C@@H]2C(=O)N3[C@@H]2SC(C)(C)[C@H]3C(=O)O)c2ccccc2)C(=O)C1=O` is “inactive”; for `CN(C)CCN1CCN(c2cc(-c3cccc(Cl)c3)nc3ccnn23)CC1` it is “inactive”. As for `COc1ccc(CN2CCC3(CCC(CNC(=O)c4ccco4)O3)CC2)cc1OC` (stereo not drawn), the Potency result was “inactive”.

Take `O=S(O)CNc1ccc(S(=O)(=O)c2ccc(NCS(=O)O)cc2)cc1`: the Potency entry was “inactive”. The entry for `CC(C)c1ccc(S(=O)(=O)Nc2ccc(O)c(Sc3nc4ccccc4s3)c2)cc1` is “inactive”; for `COCCCNC(=S)N(Cc1ccccc1)Cc1ccc(F)cc1` it is “inactive”; for `CN(C)C(=O)[C@@H]1C[C@@H](Sc2nc3ccccc3[nH]2)CN1Cc1ccc(Cl)cc1` it is “inactive”. The entry for `O=C(CSc1ncn[nH]1)Nc1ccc(Br)cc1Br` is “inactive”; for `CC(C)(C)c1ccc(S(=O)(=O)Nc2ccc(O)c(Sc3nc4ccccc4s3)c2)cc1` it is “inactive”; for `Cc1ncc2c(c1CNS(=O)(=O)N(C)C)CCN(C(=O)c1ccccc1F)C2` it is “inactive”. Consider `COc1cc(/C=C/C(N)=O)cc(OC)c1OC`, for which the Potency result is “inactive”.

With `Cc1cccc(C(=O)Nc2ccc(S(=O)(=O)N3CCCCC3c3cccnc3)cc2)c1` (stereo not drawn), the Potency was 14.1 µM (active).

As to `CCOC(=O)c1ccn(S(=O)(=O)c2ccc(C)cc2)c1-c1ccccc1`, the Potency result was “inactive”. Regarding `O=S(=O)(c1ccc(F)cc1)N1CCN(Cc2ccccc2C(F)(F)F)CC1`, the Potency result is “inactive”. The entry for `Cc1nc2cc(NC(=O)[C@@H]3C[C@@H](Sc4ccccn4)CN3Cc3ccccc3C)ccc2s1` is “inactive”; for `CCc1noc(C)c1C(=O)NCCN1Cc2cc(OC)ccc2OC(CC)C1` (stereo not drawn) it is “inactive”; for `CCCCOC(=O)/C(C#N)=C/c1ccc(-c2cccc(C(F)(F)F)c2)o1` it is “inactive”.

As for `O=c1c(CN2CCOc3ccc(CN4CCC(Oc5cccnc5)CC4)cc3C2)coc2ccccc12`, the Potency was 28.2 µM (active). As for `COc1cc(=O)n2c(c1C(=O)NC(C)c1ccco1)CCN(Cc1cc(C)cc(C)c1)CC2` (stereo not drawn), the Potency result was “inactive”. With `NNc1nnc(Cc2ccncc2)c2ccccc12`, the Potency result was “inactive”. For `COc1ccc(-c2nc3nc(C)cc(C)n3c2Nc2c(C)cccc2C)cc1`, the Potency was 28.2 µM (active). Under `Cc1c(C(=O)NCC2CCCN(C)C2)cnn1-c1nccc(-c2ccco2)n1` (stereo not drawn) stands “inactive”.

`COc1ccc(CN(C)CCn2cc(C(=O)N3CCSCC3)nn2)cc1C`: the Potency entry was “inactive”. The entry for `COc1ccccc1CCNS(=O)(=O)c1cn(C)nc1C` is “inactive”; for `CCCCc1c(-c2ccc(Br)cc2)ncn1CCc1ccccc1OC` it is 15.8 µM (active); for `COc1ccc(-n2nc3c(N4CCC(C(=O)NCc5ccccc5)CC4)nnc(C)c3c2C)cc1` it is “inactive”. With `O=C(NCC(c1ccc2c(c1)OCO2)N1CCN(c2ccccc2)CC1)C(=O)Nc1ccccc1F` (stereo not drawn), the Potency entry was “inactive”. The entry for `COc1ccc(C)cc1N1C(=O)[C@@H]2C[C@H]1CN2Cc1cccc(OC)c1O` is “inactive”. Turning to `O=C1CCN(Cc2ccc(-c3ccccc3)cc2)CCN1Cc1ccccn1`, the Potency result was “inactive”. Take `CC(C)(C)OC(=O)N1CCN(C(=O)c2[nH]c(C(F)(F)F)nc2-c2ccccc2)CC1`: the Potency result was “inactive”. The entry for `Cc1cnc(C(=O)N2CCOc3ccc(CN4CCCC(C(=O)c5cccnc5)C4)cc3C2)[nH]1` (stereo not drawn) is “inactive”. The figure for `Cc1nnc(N2CCC(C(=O)Nc3ccc(F)cc3)CC2)c2nn(-c3ccc(Cl)cc3)c(C)c12` is 20 µM (active); for `CO/N=C(/C(=O)N[C@@H]1C(=O)N2C(C(=O)O)=C(Cn3nnc(C)n3)CS[C@H]12)c1csc(N)n1` it is “inactive”; for `CNc1cncc(-c2ccc(NS(C)(=O)=O)cc2)n1` it is “inactive”. Take `O=C1CCNCCN1[C@H](CO)Cc1ccccc1`: the Potency result was “inactive”. Take `O=C(CSc1ncn[nH]1)NCc1ccc2c(c1)OCO2`: the Potency entry is “inactive”. Regarding `COC(=O)c1ccccc1-c1cc(C)cc2c1OC(CNC(=O)C1CCOC1)C2` (stereo not drawn), the Potency entry was “inactive”. Under `COC(=O)Cc1ccc(OCC(=O)Nc2ccc(OC(F)(F)F)cc2)cc1` stands “inactive”; under `CCCNC(=O)c1cc(C2CCCN(C(=O)c3ccc4c(c3)CCO4)C2)on1` (stereo not drawn), “inactive”. `OC[C@@H]1CN(Cc2ccncc2)C[C@H](n2cnc3c(N4CCN(c5ccccc5)CC4)ncnc32)O1`: the Potency result is “inactive”. Under `O=C1/C(=C\c2ccc([N+](=O)[O-])cc2)CS(=O)(=O)C/C1=C/c1ccc([N+](=O)[O-])cc1` stands 2.67 µM (active); under `COc1ccccc1OCCNCC(O)COc1cccc2[nH]c3ccccc3c12` (stereo not drawn), 28.2 µM (active). In the case of `COc1cc(=O)n2c(c1C(=O)NCc1ccco1)CCN(Cc1ccccc1)CC2`, the Potency result was “inactive”.

With `CC(C)Oc1ccc(CN2CCC2(C)C(=O)NCc2ccc(C(F)(F)F)cc2)cc1` (stereo not drawn), the Potency result was “inactive”. Under `CCOC(=O)/C(=C\c1ccc([N+](=O)[O-])cc1)C(=O)c1cc(C(C)=O)c(Nc2ccccc2)s1` stands 31.6 µM (active); under `CCCNC(=O)c1cc2c(c(-c3cccc(-c4ccc(C#N)cc4)c3)n1)[C@@H](CCO)N(C(=O)CC)C2`, “inactive”; under `O=C(CSc1n[nH]c(=O)n1-c1ccccc1)Nc1ccccc1C(F)(F)F`, “inactive”. The entry for `CCC1CN(CCNC(=O)c2cccnc2C)Cc2cc(OC)ccc2O1` (stereo not drawn) is “inactive”; for `COC(=O)c1cc(Cl)c(NC(C)=O)cc1OC` it is “inactive”.
